{"source": "PubChem BioAssay (NCI)", "note": "This is part of a sample that, as a whole, favours compounds with a hit. Of some 83,000 tested, about 20% had one in any assay.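 48-hour exposure, single concentration, 96-well plates; percent growth endpoint where 0 means no net growth. Active: below 10.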 Values without a mark were called inactive. Active and inactive are the calls of the source.", "data": [{"tested_on": "HCC-2998 colon", "assay": "NCI-60 one-dose screen, 48 h (100 = growth as untreated, 0 = no growth, -100 = all killed)", "details": "10 µM unless noted", "method": "Growth inhibition of the HCC-2998 human tumor cell line is measured as a screen for anti-cancer activity. Cells are grown in 96 well plates and exposed to the test compound for 48 hours. Compounds are tested at a single concentration, which is 10^-5 M for most compounds. The reported endpoint is percent growth (GI% or GIPRCNT), where numbers from 0 - 100% represent growth inhibition, and numbers from -100% - 0 represent cell death. For example, a value of 40 represents 60% growth inhibition. A value of 0 means no net growth occurred over the course of the experiment. A value of -40 indicates 40% of cells at the beginning of the experiment died by the end of the experiment. A value of -100 means all cells are dead at the end of the experiment.\nNCI-60 Human Tumor Cell Lines Screen was performed using the standard one-dose NCI protocol, which is described in more detail at https://dtp.cancer.gov/discovery_development/nci-60/default.htm.\nCompounds with GIPRCNT values below 10 were considered active. Activity score was based on GIPRCNT using the following formula: […]\nScore is 0 for GIPRCNT values of 100 or above, 50 for GIPRCNT values of 0, and 100 for GIPRCNT values of -100.", "values": [{"smiles": "O=C(c1c[nH]c2ccccc12)C(Sc1nc2ccccc2c(=O)[nH]1)c1ccccc1", "note": "(stereo not given)", "growth": "112%"}, {"smiles": "COc1cc(-n2nc(C(=O)Nc3ccc(C(=O)O)cc3)nc2-c2ccccc2)cc(OC)c1OC", "growth": "97.9%"}, {"smiles": "COc1ccc(C(=O)c2cc(OC)c(OC)c(OC)c2)cc1/C=C/C(=O)c1ccc2c(c1)OCO2", "growth": "27.3%"}, {"smiles": "CCC(C)NCC(=O)O", "note": "(stereo not given)", "growth": "101%"}, {"smiles": "Nc1c(C(=O)c2ccc(F)cc2)sc2nc3c(cc12)CCCC3", "growth": "76.7%"}, {"smiles": "Cc1cc(N/C=c2\\sc3ncnn3c2=O)no1", "growth": "96.9%"}, {"smiles": "O=C1N=C(c2c(-c3[nH]c(=O)c4ccc(Br)cc4c3O)c(O)c3ccccc3c2O)C(=O)c2cc(Br)ccc21", "growth": "-44.3% (active)"}, {"smiles": "CCN1C(=O)N(CC)C2C1NN=c1s/c(=C3\\C(=O)N(C4CCCC4)c4ccccc43)c(=O)n12", "note": "(stereo not given)", "growth": "-16.7% (active)"}, {"smiles": "COc1cc(CCn2nnc3c(Nc4ccc(N5CCOCC5)cc4)ncnc32)cc(OC)c1", "growth": "99.7%"}, {"smiles": "O=C1OC(c2ccccc2)=N/C1=C\\c1ccc([N+](=O)[O-])cc1", "growth": "108%"}, {"smiles": "O=C(CNc1c(Cl)cccc1Cl)Nc1ccc(-c2nc3ccccc3s2)cc1", "growth": "35.6%"}, {"smiles": "O=C1c2ccccc2C(=O)c2c1oc1oc3c(c(=O)c21)c(=O)n(-c1ccccc1)c1ccccc31", "growth": "42.9%"}, {"smiles": "NC(C(=O)O)C(O)c1ccc(OCc2ccccc2)c(OCc2ccccc2)c1", "note": "(stereo not given)", "growth": "115%"}, {"smiles": "C=C1C(=O)O[C@H]2[C@H](O)[C@@H](C)CCC/C(C)=C/CC[C@@]3(C)O[C@@H]3C[C@@H]12", "growth": "111%"}, {"smiles": "Nc1c(C(=O)Nc2c(Cl)cccc2Cl)sc2nc3c(cc12)CCCCC3", "growth": "57%"}, {"smiles": "COc1cc(/C=C/C(=O)c2ccc(NC(=O)CN3CCN(c4cc5c(cc4F)c(=O)c(C(=O)O)cn5C4CC4)CC3)cc2)cc(OC)c1OC", "growth": "-11.6% (active)"}, {"smiles": "Cc1cc2c(C(C)C)c(O)c(O)c(C=NCCCCC(=O)O)c2c(O)c1-c1c(C)cc2c(C(C)C)c(O)c(O)c(C=NCCCCC(=O)O)c2c1O", "growth": "40.2%"}, {"smiles": "Cc1ccc(S(=O)(=O)OCC(=O)Nc2ccc(C(=O)O)c(O)c2)cc1", "growth": "87.6%"}, {"smiles": "COc1cc(-c2csc(NC(=O)c3cc(C(F)(F)F)cc(C(F)(F)F)c3)n2)cc(OC)c1OC", "growth": "31%"}, {"smiles": "Cc1ccc(OCCn2c(C)nn(-c3ccc(Cl)cc3)c2=O)cc1", "growth": "111%"}, {"smiles": "NC(=O)c1ccc2c(c1)OCO2", "growth": "100%"}, {"smiles": "COc1ccc(/C=C/C(=O)/C=C/c2cc3ccc(Cl)cc3[nH]c2=O)cc1", "growth": "93.1%"}, {"smiles": "CC(=O)/C=C/c1cc2cc(Cl)ccc2[nH]c1=O", "growth": "95.2%"}, {"smiles": "COc1cc(C2C3=C(COC3=O)Nc3c2ccc2c3CCCC2)cc2c1OCO2", "note": "(stereo not given)", "growth": "5.11% (active)"}, {"smiles": "COc1cc(CNC(=O)CCSc2nc3ccccc3c(=O)n2Cc2cc(OC)c(OC)c(OC)c2)cc(OC)c1OC", "growth": "86%"}, {"smiles": "COc1ccc(-c2nc(-c3ccccc3)c(-c3ccccc3)n2C2CC2)cc1OC1CCCCC1", "growth": "83.2%"}, {"smiles": "C#CCC1(c2ccc(F)c(F)c2)NS(=O)(=O)c2ccccc21", "note": "(stereo not given)", "growth": "102%"}, {"smiles": "Cc1cccc(-n2c(C)nc3ccc(NC(=O)NCCCl)cc3c2=O)c1", "growth": "114%"}, {"smiles": "Cc1ccc(S(=O)(=O)NCCCNc2nccc(-c3c(-c4ccccc4)nc4sccn34)n2)cc1", "growth": "93.9%"}, {"smiles": "CCCCCCCCCCn1cc[n+](C)c1", "growth": "31.1%"}, {"smiles": "O=C1CCCCN1CCCCC#Cc1ccccc1C#Cc1ccc([N+](=O)[O-])cc1", "growth": "67.2%"}, {"smiles": "COc1cccc(-c2nc3sccn3c2-c2ccnc(NCCNS(=O)(=O)c3ccccc3)n2)c1", "growth": "119%"}, {"smiles": "CCN(CC)CCCC(C)N=c1cc(Nc2cc(=NC(C)CCCN(CC)CC)c3cc(OC)ccc3o2)oc2ccc(OC)cc12", "note": "(stereo not given)", "growth": "-88.9% (active)"}, {"smiles": "O=S(=O)(NCCCNc1cc(-c2cn(-c3ccccc3)nc2-c2cccc(O)c2)ccn1)c1ccc(C(F)(F)F)cc1", "growth": "-30.5% (active)"}, {"smiles": "COc1ccc(/C=C/c2nc(N3CCOCC3)c3cc(F)c(F)cc3n2)cc1OC", "growth": "38.2%"}, {"smiles": "CCN1C(=O)N(CC)C2C1NN=c1s/c(=C\\c3ccccn3)c(=O)n12", "note": "(stereo not given)", "growth": "65.8%"}, {"smiles": "CCN(C(=O)c1cc2ccccc2[nH]1)[C@H]1CCC[C@@H](NCc2ccc(OC)cc2)C1", "growth": "78.3%"}, {"smiles": "O=S(=O)(NCCCNc1nccc(-c2c(-c3ccc(O)cc3)nc3sccn23)n1)c1ccc(F)cc1", "growth": "-10.7% (active)"}, {"smiles": "CCC(=O)Oc1cc(/C=C/C(=O)O[C@H]2C[C@H]3CN4CCc5c([nH]c6cc(OC)ccc56)[C@@H]4C[C@@H]3[C@@H](C(=O)OC)[C@@H]2OC)ccc1OC", "growth": "115%"}, {"smiles": "Cc1ccc(S(=O)(=O)OC2COCOC2C(OS(=O)(=O)c2ccc(C)cc2)C2OCOCC2OS(=O)(=O)c2ccc(C)cc2)cc1", "note": "(stereo not given)", "growth": "113%"}]}]}
